Assay outcomes (PubChem)
Pf Dd2 growth = inhibitors of Plasmodium falciparum Dd2 growth; P. falciparum Dd2 growth, SYBR Green, 72 h; Potency, µM (doses to about 28.9 µM), hits mostly inhibitors; 120,000 compounds, 4.3% hits; active = well fitted inhibition curve with a large enough effect; also: nearly all actives have a fitted effect of over 65% in size
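Readout: SYBR Green fluorescence, 485 nm excitation, 535 nm emission, after ~16 h lysis at 37C. Before that, Dd2-infected red cells (2.5% hematocrit) grew 72 h with compound, 29 uM top final concentration.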
Of the large screens only hits and unclear results are named; the others gave an inactive call. Shown is part of a subset that was picked to be rich in hits.

O=C(CN1C(=O)NC(c2ccc(Cl)cc2)C2=C1COC2=O)Nc1ccc2c(c1)CCC2 (stereo not given)	none
CC(=O)N1CCc2c(sc3c2c(=O)n(-c2ccccc2C)c(=O)n3Cc2cccc(F)c2)C1	none
COc1ccc(-c2noc([C@@H]3CCCN3C(=O)Cc3ccc(F)cc3)n2)cc1OC	none
CC1=C[C@@H](CN(C)CCO)[C@H](C(C)C)C[C@H]1Cc1nnc(-c2ccccc2F)o1	Pf Dd2 growth 13µM
CC(C)C[C@@H]1N[C@H](C(=O)N2CCOCC2)Cc2cn(Cc3nccn3C)c3cccc1c23	Pf Dd2 growth 11µM
C=CCCC(=O)N1CCOc2c(O)cc(-c3nc4ccccc4s3)cc2C1	Pf Dd2 growth 11.2µM
Cc1cccc(-n2nnnc2S(C)(=O)=O)c1	Pf Dd2 growth 11µM
CCN1C(=O)CCN(C(=O)c2c(C)noc2C)CC12CCOCC2	none
Cc1cccc(CC(=O)NCCC2CCN(C(=O)Nc3ccccc3)CC2)c1	none
Cc1nc2ncnn2c(C)c1CCC(=O)N1CCN(c2cccc(Cl)c2)CC1	none
COc1ccc(Cl)cc1NC(=O)c1nnn(Cc2cccc(C(F)(F)F)c2)c1N	none
CCOc1ccc(NC(=O)N2CCc3c(c4ccccc4n3C)C2)cc1	none
CN1CCN(Cc2nc(C3(O)CCN(Cc4ccc(C(F)(F)F)cc4)CC3)cs2)CC1	none
COc1ccc(-c2cc(C(=O)NCc3c(C)cc(C)[nH]c3=O)c3c(c2)N(C(C)C)CCO3)cc1OC	none
COc1ccc(CNC(=O)c2nc3nc(-c4ccccc4)c(Cl)cc3n2C)cc1OC	none
Cc1ccc2nc(C(=O)N[C@H]3COC[C@H]3Cc3cc(C)no3)cn2c1	none
O=C(c1ccc(C(F)(F)F)cc1)N1CCn2c(nnc2-c2ccncc2)C1	none
C[C@@H]1C(=O)O[C@H]2[C@H]1CC[C@@]1(C)Cc3sc(Nc4ccc(C(=O)O)cc4)nc3[C@@H](C)[C@H]21	none
Cc1nn(-c2ccccn2)c(C)c1[C@@H]1C=C[C@@H](NC(=O)CCC(=O)O)C1	none
Cc1ccccc1OCCSc1nc2ccc(NC(=O)c3cccs3)cc2s1	Pf Dd2 growth 1.1µM
CC(C)(C)CC(=O)Nc1nc2c(s1)C[C@@H]1[C@](C)(CO)[C@H](O)CC[C@@]1(C)[C@@H]2CC(=O)O	none
CCOc1ccccc1C1C(C(N)=O)=C(C)Nc2nc(-c3ccccc3Cl)nn21 (stereo not given)	none
O=C1c2cc(N3CCOCC3)nc(-c3cccc(F)c3)c2CN1CC1CC1	none
CC(C)CCNC(=O)N1CCCC(Cn2c(C3CC3)nc3cccnc32)C1 (stereo not given)	none
CCc1cccc(-n2c(=O)c3cccnc3n2CC(=O)NCc2ccccc2)c1	Pf Dd2 growth 1µM
O=C(Nc1ccc(Cl)cc1)N1CCC2(CC1)CCN(Cc1cccs1)c1ccccc1O2	Pf Dd2 growth 1.4µM
COC(=O)Cn1c(SCCOc2ccccc2Cl)nc2ccccc21	none
COC[C@@]12CC[C@@H](N3CCOCC3)C[C@H]1CCN(c1nccc(N)n1)C2	none
COCCn1c(=O)n([C@H]2CCCN(C(=O)CN3CCCC3=O)C2)c2ncccc21	none
Cc1cccc(OCC(O)Cn2c(=N)n(CCN3CCCCC3)c3ccccc32)c1 (stereo not given)	Pf Dd2 growth 10µM
COc1cccc(CN2CCCC3(CN[S+](=O)([O-])c4ccccc4N3)C2)c1 (stereo not given)	none
O=C1c2c(nc(COc3ccc(F)cc3)n2Cc2ccccc2)NCCN1CCOc1ccccc1	Pf Dd2 growth 5.6µM
c1nnc(CC2CCCNC2)n1CC1CC1 (stereo not given)	none
O=C(NCc1ccc(F)cc1)C1CCc2nnc(C3CCN(C(=O)c4ccc(Cl)cc4Cl)CC3)n21 (stereo not given)	none
Cc1cccc(OCC2(CNC(=O)C3CC3)C[C@@H](O)[C@@H](O)C2)n1 (stereo not given in full)	none
COC(=O)c1ccc2nc(C[C@@H]3C[C@@H](C(C)C)[C@H](CN)C=C3C)[nH]c2c1	none
Cc1ccc(-c2cc3c(=O)n(CCNC(=O)c4ccccc4F)ccn3n2)cc1C	none
O=C(CN1C(=O)C2(SCC(=O)N2c2cccc(Cl)c2)c2ccccc21)NC1CCCCC1 (stereo not given)	Pf Dd2 growth 13µM
COCCOC1CCOC2(CCN(C(=O)C3(c4ccccc4)CC3)CC2)C1 (stereo not given)	none
Cc1ccc(OCCn2c(COc3ccc(Cl)cc3)nc3ccccc32)cc1	none
CN(C)C(=O)N1CCCCC12Cc1ccccc1NC2=O (stereo not given)	none
CCOC(=O)C1(Cc2ccc(Cl)cc2)CCN(C(=O)c2ccc(C)s2)CC1	none
CCCCCN1C(C(=O)c2ccccc2)=C(NC(C)=O)c2ccccc2S1(=O)=O	none
CCN(CC1CCCO1)C(=O)C1CCN(c2nc(-c3ccccc3)nc3c2CCC3)CC1 (stereo not given)	Pf Dd2 growth 11µM
CCCNC(=O)N1CCC2(CCCN(Cc3cccc(F)c3F)C2=O)C1 (stereo not given)	none
CC1=C[C@@H](CNCc2ccccn2)[C@H](C(C)C)C[C@H]1Cc1nnc(-c2ccccc2)o1	Pf Dd2 growth 3.5µM
CC1CCCN(C(=O)c2cc3c(Cl)nc4ccccc4c3s2)C1 (stereo not given)	none
COc1ccc(NC(=O)C2CCN(c3cc(C(F)(F)F)ncn3)CC2)cc1	none
Cc1cc(-c2cc3[nH]ccc3c(C(=O)NCc3c(C)cc(C)[nH]c3=O)n2)ccn1	none
O=C(NCCc1cnc[nH]1)C1CC(=O)N(c2n[nH]c3cc(Br)ccc23)C1 (stereo not given)	none
CC(C)CC(=O)N1C(C(=O)NCC2CCCO2)COC12CCC(C)CC2 (stereo not given)	none
FC(F)(F)c1ccc(N2C3CCC2CN(Cc2ccc(-c4ccsc4)cc2)C3)cc1	none
c1ccc2c(Cc3nnc([C@H]4CCN(CC5CC5)C4)o3)c[nH]c2c1	none
COc1ccc(-c2cn3c(n2)sc2cc(C(=O)Nc4ccc(C)c(Cl)c4)ccc23)cc1	Pf Dd2 growth 6.3µM
COC(=O)c1sccc1S(=O)(=O)N(CC(=O)Nc1ccc(C)cc1)c1ccccc1	none
COc1ccc(C(=O)N2CCC[C@H]2c2nc(-c3ccc(C)cc3)no2)cc1F	none
O=C(NCc1ccncc1)C1CN(Cc2ccoc2)CC12CCOCC2 (stereo not given)	none
Cc1ccc(C#N)c(N2CCCC(c3nnc(Cn4cccn4)n3C)C2)n1 (stereo not given)	none
CNC(=O)[C@@H]1C[C@H](n2cc(CNC(=O)Nc3cccc(Cl)c3C)nn2)CN1	none
CCCCN(CC)CCCNC(=O)Cn1ncc2c3ccccc3n(C)c2c1=O	none
CCCCCC(=O)Nc1nc2c(s1)C[C@@H]1[C@](C)(CO)[C@H](O)CC[C@@]1(C)[C@@H]2CC(=O)NCc1cc(F)cc(F)c1	Pf Dd2 growth 7.9µM
O=C(N1CCC(C(=O)N2CCc3ccccc32)CC1)N1CC2CC(C1)[C@H]1CCCC(=O)N1C2 (stereo not given in full)	none
CCCCn1cc(S(=O)(=O)c2ccccc2)c(=O)c2cc(F)c(N3CCN(CCC)CC3)cc21	none
COC(=O)c1ccccc1NC(=O)c1cc2c(s1)-c1ccccc1OC2	none
O=C(C1CC1)N1CCC(c2noc(-c3cnccn3)n2)C1 (stereo not given)	none
CC(=O)NCCNC(=O)[C@@H]1Cc2cn(Cc3cc(C)on3)c3cccc(c23)[C@H](CC(C)C)N1	none
CCOc1ccc(-c2cc3nc(C4CCN(C(=O)OC(C)(C)C)CC4)c(C(=O)Nc4ccc(C)c(F)c4)cn3n2)cc1	Pf Dd2 growth 7.1µM
CNC(=O)N1CCC(C2CCN(C(=O)CCc3ccc(OC)cc3)C2)CC1 (stereo not given)	none
CCc1ccc(CNC(=O)CCC2CCN(C(=O)c3ccccc3)CC2)cc1	none
Cc1cccc(C(=O)N2CCCC(n3cc(-c4nc(C)no4)nn3)C2)c1 (stereo not given)	none
CCN1CC2(CCC1=O)CCN(C(=O)c1ccc(OC)c(Cl)c1)CC2	none
CCN(C(=O)CN1C(=O)NC2(CCS(=O)(=O)CC2)C1=O)c1ccccc1	none
CC1CCCN1c1ncnc2c1CN(C1CCCNCC1)C(=O)CN2C (stereo not given)	none
Cc1cccc(-c2nocc2CCC(=O)NCc2ccccc2F)c1	none
Cc1csc(Nc2ccc3ncn(Cc4ccccn4)c(=O)c3n2)n1	none
Cc1ccc2[nH]c(=O)c3cc(C(=O)NCCCN4CCC(C)CC4)sc3c2c1	Pf Dd2 growth 8.9µM
COc1ccc(C(=O)N2CCC(c3n[nH]c(=O)n3Cc3ccc(C)cc3)CC2)cc1F	none
